Usually AC50 stands for the midpoint of the concentration-response curve, whichever way the signal moves.

Out of some 16,000 compounds screened, about 2,600 (16%) were called active. Inconclusive results (about 20%) are left out. The call rests on the fitted dose curve; in most records, active means well fitted curve in the direction sought with a large enough effect; inconclusive means small, poorly fitted or top-dose-only effect, or effect the other way; inactive means no such curve, though single readings can be large or run the other way. These entries were drawn from the full list.
On the % scale 0 is the no-effect control and ±100 the full control effect.

The target of this test is Cytochrome P450 2D6 (Homo sapiens) (UniProt P10635). As to the kind of experiment: Cytochrome panel assay with activity outcomes. Particulars: recombinant CYP, pro-luciferin dealkylation, luminescence, p450-cyp2d6; series mostly up to 57.1 µM.
Chain of Cytochrome P450 2D6 (Homo sapiens) (P10635 whole entry, looked up): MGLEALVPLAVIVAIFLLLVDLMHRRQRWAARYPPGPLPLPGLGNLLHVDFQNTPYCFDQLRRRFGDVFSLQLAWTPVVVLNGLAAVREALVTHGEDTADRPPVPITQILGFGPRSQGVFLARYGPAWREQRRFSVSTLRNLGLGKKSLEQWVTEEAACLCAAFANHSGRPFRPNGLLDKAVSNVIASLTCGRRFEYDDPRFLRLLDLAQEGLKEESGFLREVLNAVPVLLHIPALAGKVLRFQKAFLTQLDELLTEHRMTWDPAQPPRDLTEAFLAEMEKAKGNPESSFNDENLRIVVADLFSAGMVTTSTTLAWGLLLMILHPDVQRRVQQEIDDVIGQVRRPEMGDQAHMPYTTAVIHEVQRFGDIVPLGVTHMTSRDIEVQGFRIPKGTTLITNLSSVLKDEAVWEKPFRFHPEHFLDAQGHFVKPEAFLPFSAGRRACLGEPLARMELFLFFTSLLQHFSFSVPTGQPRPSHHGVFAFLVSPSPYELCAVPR
As for `Cc1ccccc1-c1cc(NCCN2CCOCC2)ncn1`, the AC50 entry is “inactive”.

As for `CC(C)Nc1cc(C(F)(F)F)nc(-c2ccccn2)n1`, the AC50 entry is “inactive”.

Turning to `COc1ccc(-c2nc3cnc(N4CCNCC4)nc3n(Cc3ccc(F)cc3)c2=O)cc1`, the AC50 result is “inactive”.

Consider `Cc1ccc(C(=O)Nc2ccc(C(=O)/C=C/c3cccs3)cc2)cc1`, for which the AC50 entry is “inactive”.

For the compound `Cc1cc(=O)oc2cc(O)ccc12`, the AC50 result was “inactive”.

For `Nc1ccn([C@H]2O[C@@H](COP(=O)(O)O)[C@@H](O)[C@H]2O)c(=O)n1`, the activity, negative = inhibition is 0.248% [at 11.4 µM] (inactive).

For `COc1cc(OC)cc(C(=O)NCC(=O)OC2CCOC2=O)c1` (centres undefined), the AC50 entry is “inactive”.

For the compound `COc1ccc(NC(=O)C(c2ccc(OC)cc2)N(C)C(=O)CNC(C)=O)cc1` (centres undefined), the AC50 entry is “inactive”.

With `CNCCCCCCCCSc1nc(C(C)C)ccc1C(=O)c1cccs1`, the AC50 was 0.00631 µM (active).

As for `O=C(O)[C@@H]1[C@H](C(=O)O)[C@H]2C(=O)C=C[C@H]1N2Cc1ccccc1`, the activity, negative = inhibition is 3.08% [at 11.4 µM] (inactive).

For `CCN1CCN(c2nc3c(c(=O)[nH]c(=O)n3C)n2CCCSc2ncccn2)CC1`, the AC50 entry is “inactive”.

Turning to `CCOc1nc(N=C(N)N)nc2c(C)cccc12`, the AC50 result was “inactive”.

As to `COc1ccc(O)c(/C=N/NC(=O)CSc2nnc(C)n2-c2ccccc2)c1`, the AC50 result is “inactive”.

Turning to `CCOC(=O)c1cc2sc(C)cc2n1CC(=O)N1CCN(C(=O)c2ccco2)CC1`, the AC50 result was “inactive”.

As to `CC(C)CC(C(=O)OCC(=O)Nc1ncc(Cl)cc1Cl)N1C(=O)c2ccccc2C1=O` (centres undefined), the AC50 is 25.1 µM (active).

For `O=C(O)c1ccc(NCc2nc3cc4ccccc4cc3[nH]2)cc1`, the activity, negative = inhibition is 3.49% [at 11.4 µM] (inactive).

As to `Cc1nn(C(C)C(=O)Nc2ccc(Cl)cn2)c(C)c1[N+](=O)[O-]` (centres undefined), the AC50 entry is “inactive”.

`COC(=O)Nc1ccc2[nH]cc(CCNC(C)=O)c2c1`: the AC50 result was “inactive”.

On to `CCCNS(=O)(=O)c1ccc(OCC(=O)OC)cc1`, for which the AC50 entry is “inactive”.

Turning to `CCOC(=O)N1CCN(C(=O)c2ccc(Cl)c(S(=O)(=O)N3CCOCC3)c2)CC1`, the AC50 entry was “inactive”.

Regarding `CCOc1cc2[nH]c(=O)n(CCCC(=O)NCc3ccc(OC)cc3)c(=O)c2cc1OCC`, the AC50 result is “inactive”.

Regarding `CCN(CC)c1ccc(N2C(=O)/C(=C/c3cccnc3)SC2=S)cc1`, the AC50 entry was “inactive”.

For `NCCCCCc1nnc(SCc2ccccc2Cl)o1`, the AC50 is 11.2 µM (active).

Take `CN(C/C=C\c1ccccc1)Cc1cccc2ccccc12`: the half-maximal activity concentration (AC50) is 0.251 µM (active).

On to `COc1cccc(Cn2nnc3c(=O)[nH]c(C4CCCN(C(=O)c5ccccc5Cl)C4)nc32)c1` (centres undefined), for which the half-maximal activity concentration (AC50) is 15.8 µM (active).

In the case of `C[C@@H](O)[C@H]1C(=O)N2C(C(=O)O)=C(S[C@@H]3CN[C@H](C(=O)N(C)C)C3)[C@H](C)[C@H]12`, the AC50 result was “inactive”.

For the compound `CCOc1cc(C)ccc1OCc1nnc(SCC(=O)c2cccc([N+](=O)[O-])c2)n1C`, the AC50 result is “inactive”.

Consider `CC1(C)CCC(NC(=O)[C@H](N)CCC(=O)O)CC1`, for which the AC50 result is “inactive”.

As for `C#CCCCO/N=C1/C[C@@H](O)[C@@H](O)[C@@H]2[C@@H]3C(=O)N([C@@H](C)c4ccccc4)C(=O)[C@H]3CC[C@@H]12`, the activity, negative = inhibition is -9.9% [at 11.4 µM] (inactive).

Consider `CO[C@H]1COC(=O)[C@@H](C)COC(=O)[C@@H](COCc2ccccc2)NC(=O)C/C=C\[C@H]1C`, for which the activity, negative = inhibition is 6.49% [at 11.4 µM] (inactive).

Turning to `COc1ccc(NC(=O)N(C2CCCCC2)C(C)c2cccnc2)c(OC)c1` (centres undefined), the AC50 entry was “inactive”.

`COCCn1c(=O)c(C)nc2cnc(Oc3cccc(Cl)c3)nc21`: the AC50 result is “inactive”.

With `COC(=O)[C@@H]1C[C@H]1[C@@H](NC(=O)c1cnccn1)c1ccccc1`, the AC50 entry was “inactive”.

For the compound `COCCn1c(=O)[nH]c2cc(C(=O)N3CCN(c4ccccc4OC)CC3)ccc2c1=O`, the AC50 entry was “inactive”.

`c1ccc2c(N3CCNCC3)nc(-c3ccc4c(c3)OCO4)nc2c1`: the AC50 is 3.16 µM (active).

For the compound `CCCCSCc1nc2nc(Cl)c(Cl)nc2[nH]1`, the activity, negative = inhibition is -12.2% [at 11.4 µM] (inactive).

For the compound `CNC(=O)/C(C#N)=c1\s/c(=C/C(=O)OC)c(=O)n1-c1ccccc1`, the AC50 result was “inactive”.

Consider `CCN(CC)S(=O)(=O)c1ccc(OC)c(NC(=O)c2cc([N+](=O)[O-])ccc2Cl)c1`, for which the AC50 result is “inactive”.

Take `COc1cccc(/C=N\NC(=O)c2cc(OCC(F)(F)F)ccc2OCC(F)(F)F)c1`: the AC50 entry is “inactive”.

On to `CSc1ccc(CNc2ccc(C)c(C)c2)cc1`, for which the AC50 was 11.2 µM (active).

Take `O=C(O)[C@@H](S)[C@H](S)C(=O)O`: the activity, negative = inhibition was -4.31% [at 11.4 µM] (inactive).

For the compound `CCCCC1(C)OC(=O)C(=Cc2ccc(N(CC)CC)cc2)C(=O)O1` (centres undefined), the AC50 entry is “inactive”.

As to `CCCCN1C(=O)C(NC(=O)c2cccnc2)(C(F)(F)F)C2=C1CC(C)(C)CC2=O` (centres undefined), the AC50 entry was “inactive”.

For the compound `CCCCOc1ccccc1N`, the AC50 entry was “inactive”.

As for `COC(=O)[C@@]1(Cc2ccc(OC)cc2)[C@H]2c3cc(C(=O)N4CCCC4)n(CCc4c[nH]c5cc(F)ccc45)c3C[C@H]2CN1C(=O)c1ccccc1`, the AC50 result is “inactive”.

For `COc1ccc(Oc2c(Cl)cnn(-c3ccccc3)c2=O)cc1`, the AC50 result is “inactive”.

In the case of `CC(=O)ON(C(C)=O)S(=O)(=O)c1ccc(Cl)cc1`, the AC50 result was “inactive”.

As for `CN(C)/C(CN1CCN(C=O)CC1)=C1\N=C(c2ccccc2)OC1=O`, the AC50 result is “inactive”.

For `Cc1cc(C=C(C#N)C#N)c(C)n1-c1ccccc1`, the AC50 entry was “inactive”.

As for `CC(NC(=O)CSc1nc(=O)cc(N)n1CCc1ccccc1)c1ccccc1` (centres undefined), the AC50 result was “inactive”.

As to `CC(C)N(C(=O)CSc1nc2ccccc2n1-c1ccccc1)C(C)C`, the AC50 result is “inactive”.

For `COc1ccccc1CNC(=O)CSc1nc2nc(C)cc(C)n2n1`, the AC50 was 15.8 µM (active).

For the compound `Cc1ccc(-c2csc3ncnc(NCCN4CCOCC4)c23)cc1`, the AC50 was 2.82 µM (active).

As for `CCC(C)(C(=O)NC1CCCC1)N(Cc1ccco1)C(=O)c1ccccn1` (centres undefined), the AC50 result is “inactive”.

In the case of `COc1ccc(-c2nc(CSCC(=O)NCC3CCCO3)c(C)o2)cc1OC` (centres undefined), the AC50 entry was “inactive”.

`NCCCCCCCCCCNS(=O)(=O)c1cccc2c(Cl)cccc12`: the AC50 is 1.26 µM (active).

In the case of `CC(=O)N1CCN(c2ccc(NC(=O)c3ccc(C)cc3)cc2)CC1`, the AC50 entry was “inactive”.

For the compound `O=C(CN1CCN(Cc2ccccc2)CC1)c1ccc(Br)cc1`, the AC50 is 1.41 µM (active).

Regarding `COc1cc(/C=C/C(=O)N2CCN(CC(O)COc3ccccc3)CC2)cc(OC)c1OC` (centres undefined), the AC50 result is “inactive”.

With `C=CC(=O)NC(C)(C)Cc1ccccc1`, the AC50 result is “inactive”.

Consider `C[C@]1(c2ccccc2)OC(C(=O)O)=CC1=O`, for which the AC50 entry was “inactive”.

For the compound `COCCn1c(=O)cnc2cnc(Nc3cccc(OC)c3)nc21`, the AC50 result is “inactive”.

Take `CC(C)(C)N1C(=O)[C@H]2[C@@H]3[C@H](O)[C@H](O)CC(=O)[C@H]3CC[C@H]2C1=O`: the activity, negative = inhibition was 7.18% [at 11.4 µM] (inactive).

Regarding `COC(=O)c1ccccc1OCC(=O)N1CCN(c2ccc(OC)cc2)CC1`, the AC50 entry is “inactive”.

The values above are taken from PubChem BioAssay AID1851 (National Center for Advancing Translational Sciences (NCATS), 2009).
